Among all 360,000 compounds or so, about 7,500 (2.1%) were called active. About 20% were inconclusive and are not listed. The sample holds actives, similar compounds and a random draw of the others, so the mix is not that of the screen. A number with no mark means an inactive call. Calls come from the whole dose curve; as a rule, active = well fitted inhibition curve with a large enough effect; inconclusive = small, poorly fitted or top-dose-only effect, or effect the other way; inactive = flat fitted curve, though single readings scatter.
% is set by controls: 0 for no effect and ±100 for the full control effect; potency is the fitted concentration of half-maximal effect.

The nature of the assay: Nrf2 qHTS screen for inhibitors. Note: nearly all actives have a fitted effect of over 60% in size. The following applies: A549 ARE-Fluc reporter, luciferase luminescence, 18-24 h; series mostly up to 46 µM; activity change, negative = inhibition: at the top concentration. The text has this: NIH Molecular Libraries Probe Production Network [MLPCN]
NIH Chemical Genomics Center [NCGC]
Assay Provider: Shyam Biswal, Johns Hopkins University
Nrf2 is a transcription factor that maintains cellular redox homoestasis and protects cells from xenobiotics. Nrf2 binds to the antioxidant response element (ARE) to induce gene expression of a broad spectrum of genes that encode for antioxidants. […] Finding a small molecule that act as an inhibitor of Nrf2 function would represent a novel therapeutic target that could lead to improvement in survival of patients undergoing chemo- and/or radio- therapy.
This is the Nrf2 activity measured in the luminescent read.
1. Shibata, T., et al., Genetic Alteration of Keap1 Confers Constitutive Nrf2 Activation and Resistance to Chemotherapy in Gallbladder Cancer. Gastroenterology, 2008.
2. Sjoblom, T., et al., The consensus coding sequences of human breast and colorectal cancers. Science, 2006. 314(5797): p. 268-74.
NCGC Assay Protocol Summary:
A concentration-response assay was performed with A549 ARE_Fluc cells which are suspended in 5% FBS OPTI-MEM. Five uL were dispensed into 1536-well white TC-treated plate using the Kalypsys dispenser to achieve a density of 5000 cells/well in all columns except column 1. The plate is incubated at 37deg C at 5% CO2 for 2 hours before 23 nL of compounds are added with the Kalypsys pin tool equipped with a 1,536-pin array containing 10-nL slotted pins (FP1S10, 0.457-mm diameter, 50.8 mm long; V&P Scientific). The control compounds Budesonide and Staurosporine are both added at a concentration of 2mM and Budesonide is also added as a 1:10 titration, starting at 200uM, to achieve dose-response. After an 18-24 hour incubation at 37deg C at 5% CO2, 5ul of medium is added to column 1. Afterwards 1ul of 5x of CellTiter-Fluor (Promega) is added to every well. The plate is then incubated at 37deg C at 5% CO2 for 30 minutes before they are read on the ViewLux (Perkin Elmer) for a fluorescent read Ex=405(10)/Em=525(10) for a 3 second exposure, 2x binning, and high gain. Then 3 uL of 3x BugLite is dispensed into all wells and the plate is incubated at ambient room temperature for 15 minutes. Afterwards another ViewLux read is performed using the clear filter to get a luminescent read with the settings of 40 second exposure, 2x binning, and high gain. Cytotoxicity is assessed through the first fluorescent read and then biochemical activity against Nrf2 is measured in the luminescent read.
For orientation: In qHTS, concentration-response curves come from the screen itself.
For `O=S(=O)(Nc1ccccn1)c1ccc(Oc2ccccc2)cc1`, the “activity change, negative = inhibition” value is -25.2%.
With `O=C(Cc1c(F)cccc1Cl)Nc1ncc([N+](=O)[O-])s1`, the Potency was 16.4 µM (active).
Consider `CCNC(=O)N(CC)C[C@H]1N[C@@](CC)(C(=O)OC)[C@H]2C(=O)N(Cc3ccccc3)C(=O)[C@@H]12`, for which the “activity change, negative = inhibition” value is 0.165%.
As for `COc1ccc(CNC(=O)CS(=O)Cc2nc(-c3cccc(C)c3)oc2C)cc1` (stereo unspecified), the “activity change, negative = inhibition” value was -4.99%.
Same read-out and setting: the same measure for `Cc1ccc(S(=O)(=O)c2cc3c(=O)n4cccc(C)c4nc3n(CCc3ccccc3)c2=N)cc1C`: 3.09%; for `O=C(NCCNc1ccccc1[N+](=O)[O-])c1ccccc1F`: 23.8%.
For `CC[n+]1cc(C)ccc1/C=C/c1ccc(N(C)C)cc1`, the Potency is 4.11 µM (active).
As to `O=S(=O)(Nc1ccc2nc(N3CCOCC3)sc2c1)c1ccccc1`, the “activity change, negative = inhibition” value is 11.5%.
With `COc1ccccc1CNC(=O)c1ccc(-n2c(C)cc3c2CCCC3)cc1`, the “activity change, negative = inhibition” value is -13.1%.
Same read-out and setting: in the case of `COC(=O)c1ccc(NCc2cc(O)ccc2O)cc1` it was 10.5%; in that of `O=C(/C=C/c1ccccc1)N/C(=C/c1ccccc1)C(=O)Nc1ccccc1O`, 17.7%.
`CCN(C[C@H]1N[C@@](CC)(C(=O)OC)[C@H]2C(=O)N(Cc3ccccc3)C(=O)[C@@H]12)S(=O)(=O)c1ccccc1`: the “activity change, negative = inhibition” value was 16.6%.
On the same count and under the same terms, the same measure for `CC[C@]12c3[nH]c4cc(CCC(=O)N(C)C)ccc4c3CCN1C(=O)[C@@H](CC(=O)NCC13CC4CC(CC(C4)C1)C3)C[C@@H]2C(=O)N1CCN(C(=O)C2CC2)CC1`: -6.58%; for `CC(C)NC(=S)N1CCN(C(c2ccccc2)c2ccccc2)CC1`: 13.5%.
On to `COC(=O)Cn1cc(C(=O)c2cccs2)c2ccccc21`, for which the “activity change, negative = inhibition” value was -13.8%.
For `COc1ccccc1C(=O)OCc1cc(=O)n2nc(-c3cccs3)sc2n1`, the “activity change, negative = inhibition” value is 15%.
With `O=C(CSc1nnc2c(n1)[nH]c1ccccc12)NC1CCCCC1`, the Potency is 3.66 µM (active).
For the compound `Cc1cc(Br)ccc1NC(=O)Cn1cnc2sc(C)c(S(=O)(=O)N3CCN(C)CC3)c2c1=O`, the activity change, negative = inhibition was 4.06% [at 9.27 µM].
Still for that read-out and setting: the same measure for `CC1Sc2ccc(C(=O)NCc3ccccc3Cl)cc2NC1=O` (stereo unspecified): -17.3%.
On to `CN(C)CCCN(C(=O)c1ccc(S(=O)(=O)N2CCCCCC2)cc1)c1nc2ccc(Br)cc2s1`, for which the Potency was 25.9 µM (active).
In the case of `COc1ccc2cc(CNc3ccc(OC)c(OC)c3)c(=O)n(CC(=O)Nc3ccccc3F)c2c1`, the “activity change, negative = inhibition” value was 0.0911%.
Still for that read-out and setting: in the case of `C#CCOCCOCCOCCNc1nc(N2CCN(C(=O)Cn3cc(CCO)nn3)CC2)nc(N2CCN(C(=O)[C@H](CCCCN)n3cc(CCCC)nn3)CC2)n1` it was 6.59%; in that of `CCCN(CCC)CCCNC(=O)Cn1ncc2c3ccccc3n(Cc3ccccc3)c2c1=O`, 13.4%.
Still for that read-out and setting: in the case of `Cc1cc2c(cc3c(SCc4cccc(Cl)c4)nnc(C)n32)o1` it was -20.9%; in that of `CCn1cc(NC(=O)Nc2ccc(OC)c(OC)c2)c(C(N)=O)n1`, 3.77%.
On to `CCn1c2ccccc2c2nnc(SCC(=O)O)nc21`, for which the “activity change, negative = inhibition” value was 7.55%.
Turning to `CC(C)OCCCNc1ncnc2c1[nH]c1ccc(F)cc12`, the Potency is 4.11 µM (active).
On to `O=C(Nc1ccccc1C(=O)Nc1ccncc1)c1ccc([N+](=O)[O-])cc1`, for which the “activity change, negative = inhibition” value is 6.83%.
The same measure, in the same setting: the same measure for `COc1ccccc1-c1noc(-c2ccc(NCc3ccccc3)c([N+](=O)[O-])c2)n1`: 27.1%.
Same read-out and setting: the same measure for `CCc1cc2c(cc3c(=O)n(CC(=O)NCc4cccc(Cl)c4)nc(CC)n32)s1`: 3.17%; for `CC(=O)Nc1ccc(NC(=O)C2CCCN(S(=O)(=O)c3ccc(Cl)cc3)C2)cc1` (stereo unspecified): 9.54%.
As to `COc1cccc(CNS(=O)(=O)c2ccc3c(c2)CC(C)N3C(=O)C2CCC2)c1` (stereo unspecified), the Potency was 11.6 µM (active).
For the compound `O=C(Nc1ccc(F)cc1)c1ccc(S(=O)(=O)NCc2cccnc2)cc1`, the Potency is 18.4 µM (active).
On to `CC(C)Cn1c(N)c(C(=O)COC(=O)C2CCCN2C(=O)c2cccs2)c(=O)n(C)c1=O` (stereo unspecified), for which the “activity change, negative = inhibition” value is -14.3%.
On the same count and under the same terms, in the case of `COc1ccc2[nH]c(=S)cc(C)c2c1` it was 0%.
`CC(=O)N1c2ccc(S(=O)(=O)N3CCC(C(=O)N4CCN(c5ccccc5)CC4)CC3)cc2CC1C` (stereo unspecified): the “activity change, negative = inhibition” value is -2.49%.
On to `CC(C)(C)c1ccc(Oc2ccc(N)cc2)cc1`, for which the Potency is 4.11 µM (active).
Consider `O=C(c1cccs1)c1cn(CCOc2ccc(Cl)cc2)c2ccccc12`, for which the “activity change, negative = inhibition” value is -11%.
As for `CCOC(=O)C1=C(CN2CCc3ccccc32)NC(=O)NC1c1ccc(Cl)cc1` (stereo unspecified), the Potency was 16.4 µM (active).
Take `CC1=C(c2ccc(C)c(C)c2)S(=O)(=O)NC1=NCc1ccccc1Cl`: the Potency was 23.1 µM (active).
Turning to `CCCCC[C@@H]1C=C(C(=O)O)[C@H](c2ccc(C#N)cc2)N1S(=O)(=O)c1ccc(C)cc1`, the “activity change, negative = inhibition” value was -19.7%.
Take `O=C(c1c(F)cccc1Cl)N1CCN(c2ccccn2)CC1`: the “activity change, negative = inhibition” value was 28.8%.
For `O=C(CCn1ccc2cc(S(=O)(=O)N3CCCC3)ccc21)NCc1cccc(Cl)c1`, the “activity change, negative = inhibition” value was -6.98%.
As for `Cc1nn(-c2ccccc2)c(C)c1NC(=O)COC(=O)c1cc(Cl)ccc1O`, the “activity change, negative = inhibition” value is -12.6%.
The same measure, in the same setting: the same measure for `COc1cccc(C(=O)NC2CCN(C#N)CC2)c1`: 3.93%.
As to `CSc1ncc(Cl)c(C(=O)Nc2ccc(S(=O)(=O)N3CCCC(C)C3)cc2)n1` (stereo unspecified), the “activity change, negative = inhibition” value was -10.8%.

These data come from PubChem BioAssay AID504444 (National Center for Advancing Translational Sciences (NCATS), 2011).
